Compound activity: PubChem BioAssay, NMMLSC
Only some compounds are listed: those with a hit (about 1.1% of all), similar ones and a draw of the others.
CIT2-GFP yeast = modulators of TOR pathway CIT2-GFP in S. cerevisiae | S. cerevisiae CIT2-GFP strain, flow cytometry, 3 h; 100 means same as DMSO wells | 0.065% of 320,000 active | GFP response vs DMSO, % at 10 µM;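 active means GFP response relative to DMSO above a set limit, near the screen mean plus 3 SD, cut at about 150% in these data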;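 further: ratio of well median GFP fluorescence to mean of DMSO wells on the plate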
MEP2 TOR yeast = alters MEP2-GFP fluorescence in TOR pathway yeast screen. S. cerevisiae MEP2-GFP strain, flow cytometry GFP, 3 h; 100% = DMSO control level. GFP response vs DMSO, % at 10 µM. AID 2016. 0.51% of 330,000 active;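 active means GFP response versus DMSO above a set limit, roughly screen mean plus 3 SD, cut at about 180% in these data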;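 further: median GFP fluorescence of the barcode-gated MEP2-GFP cells per well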
LAP4-GFP MLPCN = alters LAP4-GFP fluorescence in TOR pathway yeast screen; S. cerevisiae LAP4-GFP multiplex, flow cytometry GFP, 3 h; median GFP as percent of DMSO wells; GFP response vs DMSO, % at 10 µM; 0.34% of 320,000 active;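 active means GFP response vs DMSO above a set limit, about the screen mean plus 3 SD, cut at about 150% in these data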
AGP1-GFP MLPCN = yeast TOR pathway AGP1-GFP modulation. AID 2066. S. cerevisiae AGP1-GFP multiplex flow cytometry, 3 h; GFP as percent of DMSO wells. GFP response vs DMSO, % at 10 µM. 0.02% of 320,000 active;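 active means GFP response relative to DMSO above a set limit, near screen average plus 3 SD, cut at about 150% in these data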;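 further: median GFP channel fluorescence of the gated AGP1 strain per well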
RPL19A-GFP yeast = yeast TOR pathway RPL19A-GFP modulation; 0.3% of 330,000 active; AID 2025; percent response vs DMSO, % at 10 µM; S. cerevisiae RPL19A-GFP strain, flow cytometry, 3 h; active compounds read low;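 active means percent response vs DMSO below 50%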;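 further: median channel GFP fluorescence of the barcoded RPL19A-GFP strain; ratio of sample median GFP to plate DMSO average so 100% = DMSO; lower means less RPL19A-GFP as with rapamycin TOR inhibition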
VLA-4 inh = inhibition in a human VLA-4 binding assay; P13612; VLA-4 expressing cells, ligand binding flow cytometry; AID 2557; 0.2% of 330,000 active; inhibition, % (about 7 µM as worked out from the volumes in the protocol); in the data active means inhibition above about 50%
VLA-4 mod pick = human VLA-4 allosteric modulation in cherry picked compounds; inhibition, % at 6.7 µM; shares compounds with VLA-4 inh; AID 2813; U937 cells, HUTS-21 LIBS mAb binding, flow cytometry; LDV ligand present at threefold Kd; 2% of 1,300 active; in the data active means inhibition above about 40%;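 further: 0% = ligand without compound and 100% = no ligand background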
* = called active by the depositor; nt = no result given; ! = a repeat was not active.

SMILES	CIT2-GFP yeast	MEP2 TOR yeast	LAP4-GFP MLPCN	AGP1-GFP MLPCN	RPL19A-GFP yeast	VLA-4 inh	VLA-4 mod pick
COc1cccc(CNC(=O)c2ccc(NC(=O)CC3SC(N4CCCC4)=NC3=O)cc2)c1 (stereo not drawn)	97.0	102.1	102.2	102.5	98.3	-6.5	nt
c1ccc(C(Cc2nc(-c3cccnc3)no2)c2ccccc2)cc1	102.2	101.2	112.1	nt	105.9	92.4*	-3.9
CC1(C)CC(=O)C2=C(C1)Nc1ccccc1NC2c1ccc([N+](=O)[O-])cc1 (stereo not drawn)	85.1	99.1	99.8	98.8	95.7	5.4	nt
CCOc1ccccc1CN1CCN(Cc2ccc(C)o2)CC1CCO (stereo not drawn)	97.1	101.0	99.9	97.2	98.1	26.3	nt
CCc1nnc(NC(=O)OCc2ccccc2)s1	83.0	99.2	78.5	83.4	120.4	56.7*	-0.8
O=[N+]([O-])c1ccccc1Oc1ncccc1[N+](=O)[O-]	103.8	106.1	105.5	101.6	115.2	71.9*	9.7
COc1ccc(N2C(=O)CC(N(Cc3ccc(S(N)(=O)=O)cc3)C(C)=O)C2=O)cc1 (stereo not drawn)	98.4	107.4	99.9	102.6	nt	14.1	1.3
CNC(=S)N(Cc1ccc(OC)cc1)C1CC(=O)N(c2ccc(OC)cc2)C1=O (stereo not drawn)	93.0	93.7	91.0	93.7	92.5	5.1	nt
CCC1CCCN1Cn1cnc2c([nH]c3ccc(OC)cc32)c1=O (stereo not drawn)	102.8	112.9	102.6	108.5	104.7	4.1	-13.2
COc1ccc(NC(=O)CCN2C(=O)c3cccc([N+](=O)[O-])c3C2=O)cc1	107.5	125.9	111.3	107.7	92.9	51.0*	-3.5
CCCN1CCN(CCCNC(=O)c2ccc3nc(N4CCC(C)CC4)sc3c2)CC1	85.8	88.0	95.6	91.0	96.6	9.6	-2.2
COc1ccc(/C=C/C(=O)c2ccc([N+](=O)[O-])o2)cc1	87.8	91.3	127.5	88.4	103.9	-20.4	nt
COC(=O)C1CCN(Cc2cn(-c3ccccc3)nc2-c2ccc3c(c2)OCO3)CC1	108.2	103.3	101.2	107.7	100.8	5.1	nt
COc1ccc2oc(C(=O)OCC(=O)N(C)C3CCCCC3)c(C)c2c1	90.6	101.6	109.7	100.6	95.1	6.2	nt
CC(=O)c1nn(-c2ccc(Cl)cc2)c(=O)[nH]c1=O	115.6	117.4	114.8	111.1	97.9	4.2	nt
COc1cccc(-n2c(Cc3cc(=O)[nH]c(=O)[nH]3)nnc2SCC(=O)N2CCC(C)CC2)c1	93.6	100.3	102.1	100.1	99.2	17.3	4.7
CCCOc1ccc(N2C(=O)CC(N(CCCO)C(=O)CC)C2=O)cc1 (stereo not drawn)	106.5	96.0	106.7	105.8	102.4	8.6	nt
CCN(C[C@H]1N[C@@](Cc2ccccc2)(C(=O)OC)[C@H]2C(=O)N(C)C(=O)[C@@H]12)C(=O)c1ccc(C)cc1	92.9	99.7	109.8	106.0	102.7	51.1*	2.0
COc1ccc(C(=O)NC(C)c2nnc(SCC(=O)Nc3nc(C)cs3)n2C)cc1 (stereo not drawn)	103.1	96.9	98.8	101.5	98.2	2.4	0.0
Cc1cccc(Nc2nc(NCC3CCCO3)nc(N)c2[N+](=O)[O-])c1 (stereo not drawn)	102.5	87.5	76.9	79.4	98.9	-9.8	nt
CCOc1ccc(C(=O)NCCC2=CCCCC2)cc1OCC	103.0	98.2	101.3	102.7	99.0	51.8*	-1.4
Cc1ccc(CNC(=O)C2CCCCN2S(=O)(=O)c2ccccc2)cc1 (stereo not drawn)	97.8	103.7	94.9	97.0	105.2	54.7*	16.1
COC(=O)[C@]1(Cc2ccccc2)N[C@H](CN(C)C(=O)Nc2ccc(OC)cc2)[C@@H]2C(=O)N(Cc3ccccc3)C(=O)[C@@H]21	98.8	92.2	88.2	93.7	97.3	-2.1	5.1
Cc1cc(-c2nnc(SCC(=O)Nc3ccc(F)cc3F)n2N)n[nH]1	101.8	103.4	93.2	98.8	98.1	49.8*	8.1
Cc1cccc(CNc2ccc(S(=O)(=O)N3CCCCC3)cc2)c1	92.9	97.8	111.5	91.6	95.5	9.6	nt
SMILES	CIT2-GFP yeast	MEP2 TOR yeast	LAP4-GFP MLPCN	AGP1-GFP MLPCN	RPL19A-GFP yeast	VLA-4 inh	VLA-4 mod pick
CC1CN(CCOCCSc2ccccc2)CC(C)O1 (stereo not drawn)	103.5	100.9	96.3	102.6	101.6	45.5	2.1
COc1cccc(-c2cc(C(=O)N3CCN(Cc4ccc5c(c4)OCO5)CC3)on2)c1	102.5	97.7	101.7	100.8	102.7	55.4*	19.0
COC(=O)C1CCN(C(=O)COC(=O)CNC(=O)c2ccc(Cl)cc2Cl)CC1	94.6	103.5	108.7	102.3	98.8	9.9	nt
Cc1ccc([N+](=O)[O-])cc1N/C=C/C(=O)c1ccco1	82.4	104.6	110.8	92.3	90.2	20.4	nt
Cc1noc(C)c1COc1ccc(C(=O)NCCc2ccc(F)cc2)cc1	91.6	106.5	105.1	98.5	96.7	50.3*	11.5
Cc1ccc(C(=O)N/N=c2\sc3ccccc3n2C)cc1	91.1	99.0	89.3	91.6	98.2	49.4	-6.9
CCOc1ccc(CNC(=O)CCCC(=O)n2ncc3cc(C)ccc32)cc1	95.5	99.8	90.1	94.1	100.4	59.1*	5.4
O=C(OCC(=O)N1CCCCCC1)c1ccc[nH]c1=O	99.2	107.0	106.1	102.0	99.4	3.4	nt
O=c1c2ccccc2nc2n1CCc1c-2[nH]c2ccccc12	75.3	97.3	103.5	78.6	98.2	51.4*	3.8
O=Cc1cnc(N2CCN(c3ccccc3)CC2)s1	101.8	103.1	89.6	102.3	98.8	52.1*	1.2
NC(=O)CC(NC(=O)c1cccc(Br)c1)c1ccc(N2CCN(c3ccccn3)CC2)c([N+](=O)[O-])c1 (stereo not drawn)	82.0	93.7	101.6	88.2	99.0	-7.3	nt
O=C(c1ccc2nc(N3CCCCC3)sc2c1)N1CCN(c2ccccn2)CC1	90.5	109.8	104.4	96.6	95.6	49.2	7.7
Cc1ccc(C)c(NC(=O)CN(C)C(=O)c2ccccc2OCc2ccccc2Cl)c1	89.4	95.7	87.0	92.2	92.0	-2.4	nt
CCc1cccc(C)c1NC(=O)C1CCN(C(=O)c2ccc([N+](=O)[O-])cc2)CC1	99.7	102.6	102.5	102.9	99.9	56.4*	1.3
CC1CC(C)CN(C(=O)c2ccc(C#N)cc2)C1 (stereo not drawn)	108.2	113.9	104.7	103.9	109.8	59.6*	10.4
COc1ccc(OC)c(NC(=O)CSc2nnc(CNC(=O)c3cc(OC)c(OC)c(OC)c3)o2)c1	96.2	97.7	87.8	95.8	97.3	5.9	nt
CC(C)C[C@@H](CN=[N+]=[N-])N1CCN(Cc2ccccc2)CCC1=O	91.2	86.8	123.4	79.4	93.1	-10.6	nt
